From a collection of fitness landscapes (doi:10.1016/j.celrep.2020.107928)
Whole data set: some 81,000 sequences, median “one-hybrid fitness for binding parS DNA” near -0.17, cut for the highest 2% near 0.51. For the sample, the highest values were picked, then their nearest neighbours and some sequences at random.

B1: Caulobacter ParB omega fusion; a variant is named by its letters at X, in order, B8GW30 (parent)
chain: MESVVVGEPGMSEGRRGLGRGLSALLGEVDAAPAQAPGEQLGGSREAPIEILQRNPDQPRRTFREEDLEDLSNSIREKGVLQPILVRPSPDTAGEYQIVAGERAWRAAQRAGLKTVPIMVRELDDLAVLEIGIIENVQRADLNVLEEALSYKVLMEKFERTQENIAQTIGKSXSHVANXMRLLXLPDEVQSYLVSGELTAXHARAIAAAADPVALAKQIIEGGLSVRETEALARKAPNLSAGKSKGGRPPRVKDTDTQALESDLSSVLGLDVSIDHRGSTGTLTITYATLEQLDDLCNRLTRGI

Variants of: B1
Assay: one-hybrid fitness for binding parS DNA (scaled: cognate 1, non-cognate 0); higher = stronger binding
Details: with parS DNA site
Procedure, shortened: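 Pre- and post-selection plasmids were Illumina-sequenced, three replicate libraries were pooled, and any variant with under 10 reads was removed. The libraries were Caulobacter ParB with four specificity codons randomised, selected in E. coli USO through a HIS3 reporter whose site is 19 bp from the promoter. Cells grew 48 hours at 37°C on M9 without histidine, with 0.1 mM IPTG and 5 mM 3-AT. Fitness is the log change in variant-to-wild-type read ratio, rescaled against cognate and non-cognate.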

Variant	one-hybrid fitness for binding parS DNA
HPWF	≤ 0.2
TRNA	≤ 0.2
QQAP	≤ 0.2
AFMD	≤ 0.2
PRPT	≤ 0.2
LTYS	≤ 0.2
WIST	≤ 0.2
RGST	0.601
RGQS	0.803
RGDT	0.371
RGYT	0.475
RGNT	0.609
RGQD	≤ 0.2
RGSY	0.226
RGNF	≤ 0.2
RGPT	≤ 0.2
RGRT	0.676
RGQN	0.249
LTFV	≤ 0.2
QTHV	≤ 0.2
HQLT	≤ 0.2
QKHC	≤ 0.2
SLYD	≤ 0.2
GLTA	≤ 0.2
CINY	≤ 0.2
YKSG	≤ 0.2

Variant	one-hybrid fitness for binding parS DNA
PKIS	≤ 0.2
EFPF	≤ 0.2
DVWS	≤ 0.2
NFYC	≤ 0.2
DMTG	≤ 0.2
RGRD	≤ 0.2
RGRS	0.932
RGHD	≤ 0.2
RGYD	≤ 0.2
RGYS	0.586
RGPS	0.336
RGAT	0.524
RGHS	0.73
RGFT	0.455
RGHH	≤ 0.2
RGAP	≤ 0.2
RGRP	≤ 0.2
NMTN	≤ 0.2
HQTD	≤ 0.2
CKKK	≤ 0.2
SMHA	≤ 0.2
LLCV	≤ 0.2
RNEW	≤ 0.2
RGLS	0.65
RGLN	≤ 0.2
RGLD	≤ 0.2

Variant	one-hybrid fitness for binding parS DNA
GMLK	≤ 0.2
TTDG	≤ 0.2
RVIN	0.334
RVIC	0.846
RVPH	≤ 0.2
RVIH	≤ 0.2
RVPN	≤ 0.2
RVPC	0.637
HYPN	≤ 0.2
ITNM	≤ 0.2
RPKT	≤ 0.2
RCKT	0.748
REKT	0.369
RDKT	≤ 0.2
RSKT	0.796
RSKK	≤ 0.2
PRHS	≤ 0.2
MIYR	≤ 0.2
VPKS	≤ 0.2
TLQM	≤ 0.2
RSMA	0.576
RFMA	0.504
RRMA	0.809
NTMA	≤ 0.2
NRMA	≤ 0.2
RTMA	0.582

Variant	one-hybrid fitness for binding parS DNA
AYMA	≤ 0.2
RYMA	0.553
SYMA	≤ 0.2
DTMA	≤ 0.2
DRMA	≤ 0.2
RWMA	0.287
NGLP	≤ 0.2
DLGV	≤ 0.2
QGYV	≤ 0.2
HVLF	≤ 0.2
IQVR	≤ 0.2
RYHV	≤ 0.2
WPYE	≤ 0.2
RRPL	≤ 0.2
ALDW	≤ 0.2
VVHY	≤ 0.2
RMMA	0.643
RAMA	0.565
RDMA	≤ 0.2
RIMA	0.6
RGMA	0.283
RKMA	0.54
DVGK	0.252
PLIV	≤ 0.2
KHAR	≤ 0.2
MMTD	≤ 0.2

Variant	one-hybrid fitness for binding parS DNA
HGPW	≤ 0.2
CYVF	≤ 0.2
NKSN	≤ 0.2
THAA	≤ 0.2
HRMC	0.225
YECR	≤ 0.2
PLHI	≤ 0.2
EKSD	≤ 0.2
KREK	≤ 0.2
QAYP	≤ 0.2
PIYC	≤ 0.2
RHMA	0.503
RCMA	0.609
RLMA	0.613
RPMA	≤ 0.2
RNMA	0.47
VSPG	≤ 0.2
TMCY	≤ 0.2
DQLR	≤ 0.2
RRPH	≤ 0.2
RRID	≤ 0.2
RRPP	≤ 0.2
RRPT	0.761
RRIT	0.693
RRIF	≤ 0.2
DSHR	≤ 0.2

Variant	one-hybrid fitness for binding parS DNA
CMQS	≤ 0.2
SCFI	≤ 0.2
RRSC	0.596
RRSM	0.364
RRLC	0.669
RRLP	≤ 0.2
RRNQ	≤ 0.2
RRRF	≤ 0.2
RRRQ	≤ 0.2
RRLH	≤ 0.2
RRNF	≤ 0.2
RRNC	0.615
RRRC	0.634
RRSF	≤ 0.2
LYTA	≤ 0.2
EYRT	≤ 0.2
PNAE	≤ 0.2
HFHS	≤ 0.2
VVVF	≤ 0.2
PGKV	≤ 0.2
GQNG	≤ 0.2
PYHE	≤ 0.2
FDPI	≤ 0.2
